RXFP1 antag – RXFP1 (human) relaxin receptor antagonism; Q9HBX9; HEK293-RXFP1, relaxin-stimulated cAMP HTRF, 30 min; active compounds read low; activity change, negative = inhibition, % at 57.5 µM; 350,000 tested, 0.59% active; AID 1259400;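 active means activity change of -60% or lower, but not beyond a set lower limit; inconclusive means change between -60% and -40%, or beyond the set limit; inactive means change above -40%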; further: on the % scale 0 is the no-effect control and ±100 the full control effect
Target sequence (Q9HBX9 whole entry, looked up): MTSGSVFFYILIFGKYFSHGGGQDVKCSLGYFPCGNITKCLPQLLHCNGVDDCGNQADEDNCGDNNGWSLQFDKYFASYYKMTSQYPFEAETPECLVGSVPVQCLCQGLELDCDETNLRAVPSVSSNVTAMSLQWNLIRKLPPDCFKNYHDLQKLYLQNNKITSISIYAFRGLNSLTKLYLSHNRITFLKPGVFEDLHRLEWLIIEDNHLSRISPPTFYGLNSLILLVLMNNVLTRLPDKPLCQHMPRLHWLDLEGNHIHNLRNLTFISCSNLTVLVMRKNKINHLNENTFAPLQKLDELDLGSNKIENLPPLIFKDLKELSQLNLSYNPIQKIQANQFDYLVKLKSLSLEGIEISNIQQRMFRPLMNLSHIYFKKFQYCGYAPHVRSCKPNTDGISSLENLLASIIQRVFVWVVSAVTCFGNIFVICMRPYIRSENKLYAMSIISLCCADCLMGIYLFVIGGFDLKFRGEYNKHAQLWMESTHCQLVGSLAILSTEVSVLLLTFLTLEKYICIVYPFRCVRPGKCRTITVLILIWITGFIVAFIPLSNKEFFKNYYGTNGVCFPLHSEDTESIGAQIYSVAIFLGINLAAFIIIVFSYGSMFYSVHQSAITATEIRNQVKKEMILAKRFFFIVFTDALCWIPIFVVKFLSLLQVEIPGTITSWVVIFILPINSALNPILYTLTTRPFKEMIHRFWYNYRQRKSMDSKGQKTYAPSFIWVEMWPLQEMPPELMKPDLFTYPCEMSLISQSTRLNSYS
gsp antag – gsp mutant antagonism; gsp-mutant cells, cAMP HTRF, 30 min; Potency, µM (top dose mostly 76.9 µM), inactives show at the top dose activity change, negative = inhibition, hits mostly inhibitors; 340,000 tested, 0.4% active; calls by dose curve; cell line not stated here;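 further: intracellular cAMP measured with PDE inhibitor Ro 20-1724 present during compound exposure; potency means the concentration at half of the fitted maximal effect; on the % scale 0 is the no-effect control and ±100 the full control effect; nearly all actives have a fitted effect of over 65% in size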
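Cells in G418 medium, seeded 16-24 h, 37C; buffer exchange to DPBS + 1 mM CaCl2, 0.5 mM MgCl2, 0.05% BSA; cpds in DMSO + […] (300 uM stock), 30 min 37C; HTRF cAMP detection.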
pAkt inh – blocks phosphorylation of Akt | Neuro2A IGF-stimulated pAkt S473 HTRF, 20 min; active compounds read low | activity change, % for hits at 50 µM | 360,000 tested, 0.32% active; in the data active means activity change below about -80%; inconclusive means mostly about -51% to -80%; further: on the % scale 0 is the no-effect control and ±100 the full control effect
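Neuro2A cells (4,500/well, DMEM with 0.5% FBS) were treated with compound at a single 50 µM final concentration, stimulated with 6 nM IGF for 20 min at 37 °C, and lysed. Phospho-Akt Ser473 was read by HTRF as 665/615 ratio ×10^4.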
RXFP1 agonist – RXFP1 (human) receptor agonism | Potency, µM (top dose mostly 57.5 µM), without a hit: at the top dose activation, most hits filed as activators | Q9HBX9 | AID 2676 | HEK293T-RXFP1 cAMP TR-FRET, 30 min; response scale: percent of porcine relaxin response, buffer zero | 370,000 tested, 0.3% active; active means well fitted activation curve with a large enough effect; inconclusive means small, poorly fitted or top-dose-only effect; further: potency means the concentration at half of the fitted maximal effect; on the % scale 0 is the no-effect control and ±100 the full control effect; nearly all actives have a fitted effect of over 60% in size
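Agonist response is measured as cAMP accumulation in an RXFP1-transfected HEK293T line under PDE4 inhibition. Values are scaled between buffer-only and 29 nM porcine relaxin, and EC50s come from standard Hill equation fits.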
gsp ag – agonists of gsp mutant (McCune-Albright syndrome). gsp mutant cells, cAMP HTRF, 30 min. Potency, µM (highest dose often 76.9 µM), without a hit: at the top dose activation (cAMP increase), usual class: activators. 340,000 tested, 0.13% active; active means well fitted activation curve with a large enough effect; inconclusive means small, poorly fitted or top-dose-only effect, or another doubt; inactive means no such curve, though single readings can be large or run the other way; cell line not stated here;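 further: phosphodiesterase inhibitor Ro 20-1724 added with compounds to block cAMP breakdown; potency means the concentration at half of the fitted maximal effect; nearly all actives have a fitted effect of over 60% in size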
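Cells stably selected in G418 were plated at 2000/well, grown 16-24 hr, then given compounds in DMSO with the PDE inhibitor […] (300 uM solution added) for 30 min at 37C; cAMP was read by HTRF.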
* hit, by the source's call; i = inactive; ? = inconclusive; . = no result given; [ ] = remark or other dose. Hits are enriched below; roughly 1.2% of the tested compounds scored in any of these assays.

SMILES	RXFP1 antag	gsp antag	pAkt inh	RXFP1 agonist	gsp ag
CC1Sc2c(C(=O)O)c(=O)c3cc(F)c(N4CCNCC4)cc3n21 (configuration not stated)	-3	.	.	.	.
O=C(COc1ccc(S(=O)(=O)N2CCCCC2)cc1)N1CCN(Cc2ccccc2)CC1	5	-16%	i	2%	32µM*
Cc1nc2ccccc2c(=O)n1/N=C/c1cc(Br)cc(Br)c1O	-79*	?	i	.	-1%
O=C1NC(=S)NC(=O)C12C(c1ccccc1)NC(=S)NC2c1ccccc1 (configuration not stated)	-8	5%	i	2%	9%
COc1ccc(OC)c(CCNCc2c(C(=O)O)c(C)n(Cc3ccc(F)cc3Cl)c2C)c1	-63*	.	.	0%	.
CC(C)Oc1cccc(C(=O)C2CCCN(Cc3ccon3)C2)c1 (configuration not stated)	1	2%	i	-1%	-10%
CCCN(CCC)c1c([N+](=O)[O-])cc(S(N)(=O)=O)cc1[N+](=O)[O-]	-73*	.	.	.	.
COc1ccc(-n2c(O)c(/C=C3\C=Nc4ccc(Br)cc43)c(=O)[nH]c2=O)c(OC)c1	-71*	-18%	i	-3%	?
CCO[C@H]1O[C@@H]2OC3(C)CC[C@H]4[C@H](C)CC[C@@H]([C@H]1C)[C@@]24OO3	-21	.	.	.	.
Cc1ccc(-c2cc(-c3ccccc3)cc(-c3ccccc3)[n+]2-c2ccccc2)cc1	.	50µM*	i	2%	.
CCC1(CCC(C)C)C(=O)NC(=O)NC1=O	6	.	.	.	.
Cc1[nH]n(-c2ccccc2)c(=O)c1C(C[N+](=O)[O-])c1ccccc1Cl (configuration not stated)	3	-10%	i	2%	21%
C[C@]12CC[C@H]3[C@@H](CCC4=CC(=O)CC[C@@]43C)[C@@H]1CC[C@@H]2C(=O)O	-27	.	.	.	.
CCc1ccc(C2CCNCC2)cc1	-6	.	.	.	.
Cc1cc2c(C(F)(F)F)cc(=O)oc2c2c1NCCC2	1	1%	i	4%	16µM*
c1ccc(CCCN2CCN(CCOC(c3ccccc3)c3ccccc3)CC2)cc1	.	-10%	i	.	.
Cc1nc2ccccc2c(=O)n1-c1ccccc1Cl	8	.	.	.	.
C#CC(O)(C=CCl)CC (configuration not stated)	-8	.	.	.	.
O=C(N[C@@H]1N=C(c2ccccc2F)c2cccc3c2N(CC3)C1=O)c1cc2ccccc2[nH]1	-34	.	.	.	.
O=[N+]([O-])c1cc(Cl)c(O)c(-[n+]2c(-c3ccccc3)cc(-c3ccccc3)cc2-c2ccccc2)c1	-5	13µM*	i	0%	?
CCN1CCCC1CNC(=O)C(O)(c1ccccc1)c1ccccc1 (configuration not stated)	5	.	.	.	.
CCC(=O)O[C@H]1CC[C@H]2[C@@H]3CCC4=CC(=O)CC[C@]4(C)[C@H]3CC[C@]12C	-68*	-13%	i	.	.
CCOC(=O)c1ccc(-[n+]2c(-c3ccccc3)cc(-c3ccccc3)cc2-c2ccccc2)cc1	.	-7%	i	-1%	.
C=CCc1cc(C=C2C(=O)NC(=O)NC2=O)cc(OC)c1OCc1ccc(C(=O)O)cc1	-4	-23%	i	1%	-1%
O=C(Nc1ccc(Oc2ccc(Cl)cc2)c(Cl)c1)c1cc(I)cc(I)c1O	-92*	?	i	2%	.
SMILES	RXFP1 antag	gsp antag	pAkt inh	RXFP1 agonist	gsp ag
Cc1ccccc1C1=NCC(=O)N(CC(=O)N2CCCCC2)c2sc(C)c(C)c21	-6	7.1µM*	i	1%	-29%
COP(=S)(OC)Oc1ccc(S(N)(=O)=O)cc1	2	.	.	.	.
O=C1NC(=O)N(Cc2ccc(F)cc2)C(=O)/C1=C\C=C\c1ccco1	-70*	6%	i	1%	27%
Clc1ccccc1N1CCNCC1	9	.	.	.	.
COP(=S)(OC)Oc1cc(Cl)c(Cl)cc1Cl	-10	.	.	.	.
O=C(c1ccc2c3c(cccc13)CC2)C1CCCN(CC2CC2)C1 (configuration not stated)	-63*	14%	i	4%	5%[15.4 µM]
CN1/C(=C\C=C2C(=O)NC(=S)NC2=O)C(C)(C)c2ccccc21	-13	50µM*	i	-5%	-130%
Cn1c(O)c(N=Nc2cccc(S(=O)(=O)N3CCOCC3)c2)c(=O)n(C)c1=O	4	30%	i	10µM*	?
C=CCNC(=O)c1c(N)n(Cc2ccco2)c2nc3ccccc3nc12	-18	3%	-99%*	2%	2%
O=c1c2ccccc2nc(CSc2ncnc3nc[nH]c23)n1-c1ccccc1	0	20%	-84%*	?	-9%
C[n+]1c(-c2ccccc2)c2cc(N)ccc2c2ccc(N)cc21	.	35µM*	i	8%	.
Cn1cccc1/C=C1/C(=O)NC(=S)N(Cc2ccc(F)cc2)C1=O	-69*	-25%	i	6%	-5%[15.4 µM]
O=C1NC(=O)N(Cc2ccco2)C(=O)/C1=C/c1cccn1CCOc1ccccc1Cl	-61*	30%	i	-1%	-8%
O=c1[nH]c(=S)[nH]c(O)c1N=Nc1ccc2c(c1)OCCO2	-95*	-25%	i	3%	1%[15.4 µM]
O=c1c(C2CC(c3ccc(-c4ccc(Br)cc4)cc3)Cc3ccccc32)c(O)sc2ccccc12 (configuration not stated)	-72*	.	.	.	.
Cc1cc(C)cc(N2C(=O)NC(=O)/C(=C\C=C\c3ccco3)C2=O)c1	-20	15%	i	0%	-9%
O=c1c2ccccc2nc(CSc2ncnc3nc[nH]c23)n1-c1ccccc1Cl	5	2%	i	1%	8%
COC(=O)N(c1ccccc1)P1(=S)OCCO1	6	12%	i	-1%	-11%
O=c1[nH]c(=S)[nH]c(O)c1N=Nc1ccc2c(c1)OCO2	-9	-23%	i	0%	-35%

Source: PubChem BioAssay
